Experimental data reported in PubChem BioAssay (NCI).
About 79,000 compounds went through this panel and 15% of them were active in at least one assay; those are over-represented in the sample as a whole. The source made the active and inactive calls. Rule as the data show it: active = growth inhibition above about 70%; inactive = the rest.

Key:
[1] = NCI Yeast Anticancer Drug Screen. Data for the rad50 strain (AID 155);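 also: 0% = growth of vehicle-only cultures of the same strain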; conditions: S. cerevisiae rad50 strain growth inhibition, stronger effect = higher value
Method in brief: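 Genetically altered yeast (DNA repair pathway); compound treatment; growth inhibition vs vehicle ctrl.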

[2] = NCI Yeast Anticancer Drug Screen. Data for the mec2-1 strain (AID 157); conditions: S. cerevisiae mec2-1 strain, stronger effect = higher value
Method in brief: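 Using mec2-1 yeast: add compound, measure growth, express inhibition versus vehicle-treated cultures.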

[3] = NCI Yeast Anticancer Drug Screen. Data for the sgs1 mgt1 strain (AID 161);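 also: 0% = growth of cultures given vehicle only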; conditions: S. cerevisiae sgs1 mgt1 strain, stronger effect = higher value
Method in brief: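 This yeast growth screen uses a strain with defined DNA-repair lesions; compound-treated growth is compared with vehicle-treated growth.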

[4] = NCI Yeast Anticancer Drug Screen. Data for the cln2 rad14 strain (AID 165);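 also: 0% = growth equal to vehicle treated cultures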; conditions: S. cerevisiae cln2 rad14 strain, stronger effect = higher value
Method in brief: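 Yeast strain cln2 rad14, bearing defects in cell cycle control and DNA repair, serves as the test system; values reflect growth inhibition compared with vehicle.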

[5] = NCI Yeast Anticancer Drug Screen. Data for the bub3 strain (AID 167); conditions: S. cerevisiae bub3 mutant strain, stronger effect = higher value
Method in brief: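 Yeast carrying a defined mutation is treated with each compound, and growth is compared with that of vehicle-exposed cells to give inhibition.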

[6] = NCI Yeast Anticancer Drug Screen. Data for the mlh1 rad18 strain (AID 175); conditions: S. cerevisiae mlh1 rad18 strain growth inhibition, stronger effect = higher value
Method in brief: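 Steps: expose repair-defective yeast to compound; measure growth; express inhibition against vehicle-treated controls.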

[7] = at 5.0 µM (retest, dose inferred, filed as 0.5)
[8] = at 50.0 µM (retest, dose inferred, filed as 5.0)

Measured: growth inhibition

O=C1C2=C(Nc3cc([N+](=O)[O-])ccc3N2)OC1c1c2ccccc2cc2ccccc12 (stereo not given)
inactive: [2]; at 50.0 µM 66.4% | [4]; [7] 62% | [4]; at 50.0 µM 35.5% | [5]; [7] 34%
active: [1]; [7] 89% | [1]; [8] 98% | [1]; at 50.0 µM 93.5% | [2]; [7] 70% | [2]; [8] 99% | [3]; [7] 70% | [3]; [8] 99% | [3]; at 50.0 µM 96% | [4]; [8] 98% | [5]; [8] 99% | [5]; at 50.0 µM 78.4% | [6]; [7] 92% | [6]; [8] 99% | [6]; at 50.0 µM 93.6%

CN(C)CCC(/C=C/c1ccccc1)=N\Nc1ccc(Cl)c(Cl)c1
active: [1]; [7] 98% | [1]; [8] 96% | [1]; at 50.0 µM 99.7% | [2]; [7] 99% | [2]; [8] 98% | [2]; at 50.0 µM 99.6% | [3]; [7] 99% | [3]; [8] 98% | [3]; at 50.0 µM 99.5% | [4]; [7] 75% | [4]; [8] 95% | [4]; at 50.0 µM 98% | [5]; [7] 95% | [5]; [8] 97% | [5]; at 50.0 µM 99.3% | [6]; [7] 98% | [6]; [8] 97% | [6]; at 50.0 µM 99.5%

Cc1nc(Nc2c(C)cccc2C)c2c(C)c[nH]c2n1
active: [1]; at 50.0 µM 86.8% | [3]; at 50.0 µM 85.2% | [5]; at 50.0 µM 75.5% | [6]; at 50.0 µM 90.3%
inactive: [1]; [7] -2% | [1]; [8] 2% | [2]; [7] -5% | [2]; [8] 3% | [2]; at 50.0 µM 69.1% | [3]; [7] 0% | [3]; [8] 1% | [4]; [7] -1% | [4]; [8] -1% | [4]; at 50.0 µM 27.2% | [5]; [7] -4% | [5]; [8] -2% | [6]; [7] -2% | [6]; [8] -5%

C=C1CC(Cn2ccc(=O)[nH]c2=O)(c2ccc(Cl)cc2)OC1=O (stereo not given)
inactive: [1]; [7] 11% | [1]; [8] 64% | [1]; at 50.0 µM 47.9% | [2]; [7] -4% | [2]; at 50.0 µM 49.8% | [3]; [7] -22% | [4]; [7] 27% | [4]; [8] 35% | [4]; at 50.0 µM 39.5% | [5]; [7] 6% | [5]; at 50.0 µM 65.8% | [6]; [7] 19%
active: [2]; [8] 85% | [3]; [8] 80% | [3]; at 50.0 µM 70% | [5]; [8] 87% | [6]; [8] 81% | [6]; at 50.0 µM 74.1%

O=S(=O)(c1ccc(O)cc1)c1ccc(Cl)cc1
inactive: [1]; [7] -8% | [1]; [8] 38% | [1]; at 50.0 µM 44.3% | [2]; [7] -11% | [2]; [8] 20% | [3]; [7] -5% | [3]; [8] 49% | [4]; [7] 4% | [4]; [8] 35% | [4]; at 50.0 µM 49.1% | [5]; [7] 0% | [5]; [8] 46% | [5]; at 50.0 µM 56.2% | [6]; [7] 4% | [6]; at 50.0 µM 48.2%
active: [2]; at 50.0 µM 81.3% | [3]; at 50.0 µM 79.5% | [6]; [8] 79%
